Screens: PubChem BioAssay, National Center for Advancing Translational Sciences (NCATS)
Most compounds without a hit are left out; they make up all but 3% or so of the library.
TrxR1 substrate – qHTS Assay for Substrates of Mammalian Selenoprotein Thioredoxin Reductase 1 (TrxR1): qHTS. Thioredoxin reductase 1, cytoplasmic (Rattus norvegicus), O89049. AID 588456, 2011. Potency, µM (top dose mostly 114 µM), without a hit: at the highest dose activity change, negative = substrate turnover. 0.01% of 390,000 active. purified TrxR1 substrate turnover, NADPH consumption readout; note: % is set by controls: 0 for no effect and ±100 for the full control effect; nearly all actives have a fitted effect of over 50% in size
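Rat TrxR1, dispensed at 90 nM, was prereduced with 400 uM NADPH (final) for 5 min at ~22 deg C, then incubated with compound 15 min before 400 uM selenite. A first-read NADPH fluorescence drop versus no-compound background flagged substrates.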
GALK inhibitor – qHTS Assay for Inhibitors of Human Galactokinase (GALK). AID 1868, 2009. 0.007% of 270,000 active. Purified GALK, Kinase-Glo residual ATP luminescence. Potency, µM (doses to about 57.5 µM), for the others: top-dose activity change, negative = inhibition, usual class: inhibitors. P51570; note: % is set by controls: 0 for no effect and ±100 for the full control effect
Target sequence (P51570 whole entry, looked up): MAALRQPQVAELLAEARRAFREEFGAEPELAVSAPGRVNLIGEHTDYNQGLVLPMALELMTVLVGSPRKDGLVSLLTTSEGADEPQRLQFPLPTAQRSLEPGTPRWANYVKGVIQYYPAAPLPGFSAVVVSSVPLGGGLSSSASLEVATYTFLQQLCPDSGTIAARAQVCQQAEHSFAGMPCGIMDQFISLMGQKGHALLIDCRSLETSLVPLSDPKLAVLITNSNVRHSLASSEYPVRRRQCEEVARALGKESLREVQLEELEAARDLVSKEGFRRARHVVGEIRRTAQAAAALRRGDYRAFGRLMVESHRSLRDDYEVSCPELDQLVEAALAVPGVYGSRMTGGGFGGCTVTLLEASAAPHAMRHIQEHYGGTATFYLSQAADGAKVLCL
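Galactose (100 uM) and ATP (35 uM) were turned over by 5 nM GALK for 1 h at RT. Kinase-Glo Plus then converted the remaining ATP into a luminescent signal.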
rTrxR1 inhibitor – qHTS Assay for Inhibitors of Mammalian Selenoprotein Thioredoxin Reductase 1 (TrxR1): qHTS; Potency, µM (highest dose often 114 µM), for the others: top-dose activity change, negative = inhibition, usual class: inhibitors; 1% of 390,000 active; recombinant rTrxR1, NADPH fluorescence consumption, selenite substrate; note: % is set by controls: 0 for no effect and ±100 for the full control effect; nearly all actives have a fitted effect of over 65% in size
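Rat TrxR1 (90 nM in the dispensed reagent) was pre-reduced with 400 uM NADPH for 5 min at room temperature, then incubated with compound for 15 min. After 400 uM selenite was added, NADPH fluorescence (Ex 340/Em 450 nm) was followed for 8 min.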
Nrf2 activator – qHTS of Nrf2 Activators | AREc32 ARE-luciferase reporter (MCF7-derived line), luminescence, 24 h | Potency, µM (highest dose often 46.1 µM), for inactives: at the top dose activation, usual class: activators | 0.31% of 410,000 active | AID 624171, 2012; note: % of control where 0% means no effect; nearly all actives have a fitted effect of over 65% in size
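Luminescent ARE reporter assay in AREc32_Fluc cells: overnight plating at 37 deg C, 24 hr compound incubation, Steady-Glo added, 30 min RT before reading.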
A549 tox – Nrf2 qHTS screen for inhibitors: counterscreen for cytotoxicity. A549 ARE-Fluc cells, CellTiter-Fluor viability, 18-24 h. Potency, µM (highest dose often 46 µM), for inactives: top-dose activity change, negative = cytotoxicity, hits mostly inhibitors. 0.16% of 390,000 active. AID 504648, 2011; note: % is set by controls: 0 for no effect and ±100 for the full control effect
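A549 ARE-Fluc cells in 5% FBS OPTI-MEM, 5000 cells/well, rested 2 h then exposed to compounds in concentration-response for 18-24 h at 37 °C. Viability by CellTiter-Fluor fluorescence (Ex 405/Em 525) after 30 min; luciferase luminescence (BugLite, 15 min, RT) read afterwards.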
Nrf2 block – Nrf2 qHTS screen for inhibitors. A549 ARE-Fluc reporter, luciferase luminescence, 18-24 h. Potency, µM (series often up to 46 µM), for inactives: top-dose activity change, negative = inhibition, usual class: inhibitors. 2.1% of 360,000 active; note: % is set by controls: 0 for no effect and ±100 for the full control effect; nearly all actives have a fitted effect of over 60% in size
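Two sequential reads on A549 ARE_Fluc cells exposed to compound for 18-24 h: a CellTiter-Fluor fluorescence read for viability, then a luciferase luminescence read for Nrf2/ARE activity.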
Active calls of the source: *; ? = inconclusive; · = not tested or not shown; [ ] = dose if it differs, or a comment. Calls come from the whole dose curve; as a rule, active = well fitted curve in the direction sought with a large enough effect; inconclusive = small, poorly fitted or top-dose-only effect, or another doubt; inactive = no such curve, though single readings can be large; an effect the other way counts as inactive or inconclusive. Potency is the fitted concentration of half-maximal effect.

SMILES	TrxR1 substrate	GALK inhibitor	rTrxR1 inhibitor	Nrf2 activator	A549 tox	Nrf2 block
CCCCC(=O)NC(c1ccco1)c1cc(Cl)c2cccnc2c1O (configuration not stated)	5%	1%	16%[57.1 µM]	0%	-19%	?
O=c1[nH]c(SCc2cccc(Cl)c2)nc2ccccc12	0%	1%	2%	0%	14%	-4%
Cc1cccc(-n2ncc3c2CCCC3NC(=O)CCc2cccnc2)c1C (configuration not stated)	-7%	6%	-4%	-1%	-4%	7.3µM*
Cc1ccccc1OCC(=O)N/N=C/c1cc2ccccc2nc1Cl	5%	0%	11%	1%	-27%	18µM*
COc1ccccc1CNC(=O)CN1C(=O)CCc2cc(S(=O)(=O)N3CCOCC3)ccc21	0%[57.1 µM]	·	4%[57.1 µM]	4%	1%	·
CC(=O)Nc1ccc(Nc2ccc3cc(S(=O)(=O)N4CCCCC4)ccc3n2)cc1	-3%[57.1 µM]	·	1%[57.1 µM]	3%	-22%	?
COc1cccc(C2CC(c3ccc(Br)cc3)=NN2C(=O)c2ccncc2)c1OC (configuration not stated)	0%[57.1 µM]	-3%	5%[57.1 µM]	3%	-15%	18µM*
C=CCNc1nc2c(c(=O)n(C)c(=O)n2C)n1Cc1ccc(F)cc1	-4%	2%	19%	-1%	0%	8.2µM*
CCCOc1ccc(NC(=O)CC2C(=O)N(c3ccccc3)C(=O)N2CCC(C)C)cc1 (configuration not stated)	-11%	·	6%	4%	-30%	9%
COc1ccc(C)cc1NC(=O)C(C)N(c1ccc(C)cc1)S(C)(=O)=O (configuration not stated)	-8%	-1%	4%	1%	12%	·
CCCN(C(=O)c1cc2c(Cl)nc3ccccc3c2s1)c1cccc(C)c1	-8%	·	18%	-1%	10%	6%
CC(=O)N1CCc2c(sc(NC(=O)c3ccc([N+](=O)[O-])o3)c2C#N)C1	-21%	7%	?	?	21µM*	26µM*
Cc1[nH]c(-c2ccco2)nc1C(=O)O	4%	-2%	18µM*	0%	8%	·
COc1cc(OC)c(C(=O)NCc2nc(-c3ccccc3)no2)cc1OC	3%	·	18%	2%	-1%	-16%
Cc1nn(CC(=O)NCCN2CCOCC2)c(=O)c2cc3sccc3n12	6%	5%	29%	0%	0%	10%
COc1cc(C(C2C(=O)CC(C)(C)CC2=O)C2C(=O)CC(C)(C)CC2=O)ccc1O	4%	2%	14µM*	-1%	-7%	4%
O=C(CCCc1nc(-c2ccccc2)no1)Nc1cc(C(F)(F)F)cc(C(F)(F)F)c1	-17%	·	11%	1%	-36%	?
CN1/C(=C\C(=S)NC(=O)c2cccc(Br)c2)C(C)(C)c2ccccc21	-7%	0%	-7%	3%	-14%	21µM*
COc1ccccc1CCNC(=O)CCc1c(C)c2cc3c(C)coc3c(C)c2oc1=O	5%	·	14%	0%	-5%	17%
O=C(O)/C=C/C(=O)Nc1ccc(Oc2ncnc3cc(Cl)ccc23)nc1	4%	4%	56µM*	0%	0%	?
CCN1CCN(C(c2cccc(OC)c2)c2c(O)cc(C)n(Cc3ccco3)c2=O)CC1 (configuration not stated)	2%[57.1 µM]	·	11µM*	2%	15%	·
CCOc1ccccc1CNC(=O)c1nc(-c2ccc(Cl)cc2)n2c1CCCCC2	-2%	·	20%	3%	-10%	23µM*
O=C(CCN1C(=O)/C(=C/c2ccccc2Cl)SC1=S)Nc1ccccc1C(=O)O	-15%	-1%	-14%	?	1%	-2%
CCCCN(CCCC)c1ccc(Cn2ccc3ccccc32)cc1	7%	·	0%	·	·	·
